MITF primary = blocks human microphthalmia-associated transcription factor; inhibition, % at 2.6 µM; AID 1259374; O75030; 650,000 compounds, 0.91% hits; AlphaScreen MITF homodimerization, bead proximity signal; in the data active means inhibition above about 50%;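 further: 0% = vehicle wells with protein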
FBW7 act = human FBW7 E3 ligase activation, primary screen; Q969H0; AlphaScreen FBW7–phospho-cyclin E peptide binding, activator screen; normalized activity (activation), % at 26.1 µM; 650,000 compounds, 0.13% hits; AID 1259310; in the data active means normalized activity above about 1.9%;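 further: purified mutant Fbw7 with reduced substrate affinity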
TEAD-YAP block = TEAD-YAP interaction inhibition; inhibition, % at 9.12 µM; HEK-TIYL cells, TEAD-Gal4/YAP UAS-luciferase luminescence; AID 1259422; 640,000 compounds, 1.4% hits; in the data active means inhibition above about 32%;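 further: 0% = median of test compound wells and 100% = reference inhibitor wells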
GPR151 activ = activates the human receptor GPR151. Q8TDV0. PathHunter beta-arrestin GPR151 cells, luminescence. activation, % at 11.2 µM. 650,000 compounds, 1% hits; in the data active means activation above about 4.9%;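 further: 0% = median of compound wells and 100% = cells with positive control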
Target sequence (Q8TDV0 whole entry, looked up): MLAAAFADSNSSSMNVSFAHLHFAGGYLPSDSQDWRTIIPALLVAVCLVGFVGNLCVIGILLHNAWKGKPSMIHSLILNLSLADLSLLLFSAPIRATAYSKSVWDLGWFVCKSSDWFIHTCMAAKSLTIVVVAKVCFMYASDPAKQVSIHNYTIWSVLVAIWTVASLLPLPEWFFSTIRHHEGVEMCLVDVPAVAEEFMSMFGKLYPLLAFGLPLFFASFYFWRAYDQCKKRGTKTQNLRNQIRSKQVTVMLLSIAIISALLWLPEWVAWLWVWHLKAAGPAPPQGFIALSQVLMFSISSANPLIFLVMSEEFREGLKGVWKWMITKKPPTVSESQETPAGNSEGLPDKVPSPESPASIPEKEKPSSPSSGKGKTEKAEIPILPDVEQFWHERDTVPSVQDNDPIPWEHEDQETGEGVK
MITF inh conf = confirmation of human MITF inhibitors | shares compounds with MITF primary | AlphaScreen MITF homodimerization, biotin/His-MITF beads | inhibition, % at 2.6 µM | 4,700 compounds, 16% hits;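 active means inhibition above a cutoff derived from the DMSO control wells, cut at about 28% in these data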;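 further: 0% = MITF dimer wells with DMSO only; inhibitors lower the bead chemiluminescence by keeping MITF from dimerizing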
AS interf DR = AlphaScreen optical interference, dose response counter-screen. IC50, µM. 480 compounds, 6% hits. shares compounds with MITF primary. AlphaScreen optical interference counterscreen, cell-free; call rule not given here
AS interf ctr = counter-screen: compounds optically interfering with AlphaScreen. shares compounds with MITF primary. LysRS AlphaScreen counterscreen, signal interference, triplicate. inhibition, % at 2.6 µM. 4,700 compounds, 7.6% hits;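 active means inhibition above a cutoff derived from the DMSO control wells, cut at about 30% in these data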
An asterisk follows results filed as active. An excerpt weighted towards active compounds, which were near 3.4% of everything screened.

Results for Cc1nc(Cl)c(C(=O)NCc2ccccc2)c(C)c1Cl ?
MITF primary: -5; FBW7 act: 0; TEAD-YAP block: 1; GPR151 activ: -1

How did CN1CCN(CCC(=O)N/N=C/c2ccc(O)cc2)CC1 do in these assays?
MITF primary: 25; FBW7 act: 0; TEAD-YAP block: 0; GPR151 activ: 2

What do the screens show for `COc1cc(/C=C2/SC(=Nc3ccccc3)NC2=O)ccc1O`?
MITF primary: 1; FBW7 act: 0; TEAD-YAP block: 0; GPR151 activ: 0

What do the screens show for `Cc1ccc(OCCCCN2CCNCC2)c(Br)c1`?
MITF primary: 56*; FBW7 act: 0; TEAD-YAP block: -18; GPR151 activ: 3; MITF inh conf: 21; AS interf ctr: 20

What do the screens show for `CC(C)(C)c1ccc(OCCON2C(=O)CCC2=O)c(Cl)c1`?
MITF primary: -28; FBW7 act: 0; TEAD-YAP block: 2; GPR151 activ: 3

What do the screens show for `COc1cc(N=Cc2c(O)n(-c3cccc(C)c3)c(=S)[nH]c2=O)cc(OC)c1`?
MITF primary: -8; FBW7 act: 0; TEAD-YAP block: -6; GPR151 activ: 0

What do the screens show for `COc1ccc2c(c1)CC(c1nc(Nc3cn[nH]c3)c3ccccc3n1)CO2` (centres undefined)?
MITF primary: 7; FBW7 act: 0; TEAD-YAP block: -11; GPR151 activ: 1

How did O=C(CN(c1ccccc1)S(=O)(=O)c1ccccc1)N1CCOCC1 do in these assays?
MITF primary: 0; FBW7 act: 0; TEAD-YAP block: 12; GPR151 activ: 0

What do the screens show for `Cc1ccc(C)n1C(CC(=O)O)c1ccsc1` (centres undefined)?
MITF primary: 80*; FBW7 act: 0; TEAD-YAP block: 4; GPR151 activ: 1; MITF inh conf: 68*; AS interf DR: >6.8; AS interf ctr: 11

How did O=C(OCCN1C(=O)c2ccccc2C1=O)c1nn(-c2ccccc2)cc1O do in these assays?
MITF primary: -5; FBW7 act: 0; TEAD-YAP block: -4; GPR151 activ: -1

How did NC(=O)NNC1CC(=O)N(c2ccccc2)C1=O (centres undefined) do in these assays?
MITF primary: 13; FBW7 act: 0; TEAD-YAP block: 10; GPR151 activ: 2

Results for COCC1CCN(c2nc3nonc3nc2NCc2cccs2)CC1 ?
MITF primary: -3; FBW7 act: 0; TEAD-YAP block: 1; GPR151 activ: 0

Results for COc1cc(CN2CCN(CCOCCO)CC2)c([N+](=O)[O-])cc1OC ?
MITF primary: -28; FBW7 act: 0; TEAD-YAP block: 1; GPR151 activ: -1

Results for Cn1c(CN2CCN(C(=O)c3cc(=O)c4ccccc4o3)CC2)nc2ccccc21 ?
MITF primary: 86*; FBW7 act: 0; TEAD-YAP block: 9; GPR151 activ: 0; MITF inh conf: 2; AS interf ctr: 14

What do the screens show for `CCCN(CCC)S(=O)(=O)c1ccc(OCC)c2ccccc12`?
MITF primary: 65*; FBW7 act: 1; TEAD-YAP block: 7; GPR151 activ: 0; MITF inh conf: 1; AS interf ctr: 10

What do the screens show for `Cn1c(N2CCCCC2)cc(=O)n(C)c1=O`?
MITF primary: 4; FBW7 act: 0; TEAD-YAP block: -1; GPR151 activ: -1

What do the screens show for `CC(=O)Nc1ccc(N2CCN(C(=O)c3ccccc3)CC2)cc1`?
MITF primary: 53*; FBW7 act: 0; TEAD-YAP block: 9; GPR151 activ: 2; MITF inh conf: -12; AS interf ctr: -3

What do the screens show for `O=[N+]([O-])c1ccc(CN2CCN(Cc3ccncc3)CC2)cc1`?
MITF primary: 65*; FBW7 act: 0; TEAD-YAP block: 7; GPR151 activ: -1; MITF inh conf: 10; AS interf ctr: 15

What do the screens show for `COc1ccc(NC(=O)Cn2nnc(-c3ccccc3N)n2)cc1OC`?
MITF primary: 58*; FBW7 act: 0; TEAD-YAP block: 10; GPR151 activ: 0; MITF inh conf: 7; AS interf ctr: 13

Results for O=C(COC(=O)/C=C/c1ccco1)COC(=O)/C=C/c1ccco1 ?
MITF primary: 78*; FBW7 act: 0; TEAD-YAP block: 6; GPR151 activ: -1; MITF inh conf: 63*; AS interf DR: >7.1; AS interf ctr: -15

How did COc1cc(OC)c(OC)cc1CN(CCCN(C)C)CCCN(C)C do in these assays?
MITF primary: 54*; FBW7 act: 0; TEAD-YAP block: 2; GPR151 activ: 1; MITF inh conf: -10; AS interf ctr: -3

Results for CN1CCN(CCS(=O)(=O)OCC(F)(F)F)CC1 ?
MITF primary: 84*; FBW7 act: 0; TEAD-YAP block: 4; GPR151 activ: 1; MITF inh conf: 10; AS interf ctr: 14

How did [O-][n+]1ccc(-c2nnc3n2CCCCC3)cc1 do in these assays?
MITF primary: 7; FBW7 act: 0; TEAD-YAP block: -12; GPR151 activ: -2

Results for N#C/C(=C\c1ccc(O)c(Br)c1)c1nc(-c2ccc3c(c2)OCO3)cs1 ?
MITF primary: 1; FBW7 act: 0; TEAD-YAP block: -11; GPR151 activ: 0

What do the screens show for `O=C(CN1CCSCC1)N/N=C/c1cccc(C(F)(F)F)c1`?
MITF primary: 56*; FBW7 act: 1; TEAD-YAP block: -2; GPR151 activ: -1; MITF inh conf: 8; AS interf ctr: 6

How did COc1ccc(CN2CCN(C(=O)CC(C)C)CC2)cc1Br do in these assays?
MITF primary: 54*; FBW7 act: 0; TEAD-YAP block: -4; GPR151 activ: -2; MITF inh conf: 4; AS interf ctr: 15

What do the screens show for `Clc1ccc(SCCOCCN2CCNCC2)cc1`?
MITF primary: 59*; FBW7 act: 0; TEAD-YAP block: -7; GPR151 activ: -1; MITF inh conf: -15; AS interf ctr: -4

How did CC(=O)n1cc(/C=C2/N=C(c3ccccc3)OC2=O)c2ccccc21 do in these assays?
MITF primary: -9; FBW7 act: 0; TEAD-YAP block: 5; GPR151 activ: 0

Results for CCOCCCNCC(=O)N1c2ccc(C)cc2C(C)CC1(C)C (centres undefined) ?
MITF primary: 56*; FBW7 act: 0; TEAD-YAP block: 5; GPR151 activ: 1; MITF inh conf: 17; AS interf ctr: 9

Results for CCN(CC)c1ccc(/C=N\NC(=O)c2ccc(O)cc2)cc1 ?
MITF primary: 1; FBW7 act: 0; TEAD-YAP block: 27; GPR151 activ: 0

Results for Nc1nc(NCc2cccc(C(F)(F)F)c2)cc(Nc2nccc3ccccc23)n1 ?
MITF primary: -4; FBW7 act: 1; TEAD-YAP block: 12; GPR151 activ: -2

From PubChem
